Source: PubChem
Hits are enriched below; roughly 19% of the tested compounds scored in any of these assays.
HT1080NT lethal: qHTS for induction of synthetic lethality in tumor cells producing 2HG: qHTS for the HT-1080-NT fibrosarcoma cell line. AID 686970, 2013. 360,000 compounds, 1.6% hits. Potency, µM (highest dose often 46.1 µM), for inactives: at the top dose activity, negative = less viability, usual class: cytotoxic. HT-1080-NT fibrosarcoma viability, CellTiter-Glo ATP luminescence, 48 h;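 note: NT is the 2HG producing partner of a matched IDH1 knockdown line; 0% = DMSO-treated cells and -100% = media-only wells without cells; nearly all actives have a fitted effect of over 55% in size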
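Fibrosarcoma NT cells, 750 per well in 5% FBS RPMI, were exposed to compound for 48 hours. Viability: CellTiter-Glo luminescence.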
KB-3-1 tox: qHTS assay for MDR1-selective chemotherapeutics: Primary screen using the parental adenocarcinoma cell KB-3-1; Potency, µM (highest dose often 46.1 µM), usual class: cytotoxic; KB-3-1 viability, CellTiter-Glo ATP luminescence, 72 h; AID 1347075, 2019; 400,000 compounds, 1.4% hits; note: nearly all actives have a fitted effect of over 60% in size
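Screening of KB-3-1 cells (DMEM, 10% FBS, phenol-red free) ran from lowest to highest compound concentration; after 72 h at 37 °C viability was read luminescently and curves fitted.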
KB-V1 MDR tox: qHTS assay for MDR1-selective chemotherapeutics: Primary screen using the drug-selected MDR subline cells KB-V1 | KB-V1 MDR cells viability, CellTiter-Glo, 72 h | Potency, µM (doses to about 46.1 µM), actives largely listed as cytotoxic | 400,000 compounds, 3.4% hits | AID 1347076, 2019; note: nearly all actives have a fitted effect of over 60% in size
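Following 72 h at 37 degrees C with compound, KB-V1 cell viability was read by CellTiter-Glo luminescence, medium being phenol-red-free DMEM plus 10% FBS; concentration-response parameters came from normalized, curve-fitted qHTS data.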
HT1080 IDH1KD tx: qHTS for induction of synthetic lethality in tumor cells producing 2HG: qHTS for the HT-1080-IDH1KD cell line | 360,000 compounds, 2% hits | Potency, µM (highest dose often 46.1 µM), without a hit: at the highest dose activity, negative = toxicity, usual class: cytotoxic | HT-1080 IDH1 knockdown viability, ATP luminescence, 48 h;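 note: 0% = DMSO wells and -100% = cell-free medium wells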
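IDH1KD HT-1080 cells, 750/well, RPMI + 5% FBS; compound pinned after 2 h settling; 48 h, 37 °C; CellTiter-Glo luminescence; % activity normalised to DMSO and no-cell wells; curves fitted, classed by r2 and efficacy.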
DT40 TDP1 no CPT: qHTS for Inhibitors of human tyrosyl-DNA phosphodiesterase 1 (TDP1): qHTS in cells in absence of CPT | DT40 Tdp1-/- hTDP1 cells, no CPT, ATP luminescence, 48 h | Potency, µM (highest dose often 46.2 µM), inactives show at the top dose activity change, negative = growth inhibition, hits mostly inhibitors | 420,000 compounds, 15% hits; note: nearly all actives have a fitted effect of over 55% in size
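DT40 Tdp1-/-;hTDP1 cells, no CPT (DMSO vehicle only), 400 cells/well; compounds pin-transferred; ≥48 hr, 37 °C; CellTiter-Glo 30 min RT dark, luminescence read.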
TDP1 cell CPT: qHTS for Inhibitors of human tyrosyl-DNA phosphodiesterase 1 (TDP1): qHTS in cells in presence of CPT | chicken DT40 Tdp1-/-;hTDP1 cells + 20 nM CPT, ATP luminescence, 48 h | Potency, µM (highest dose often 46.2 µM), for inactives: top-dose activity change, negative = growth inhibition, actives largely listed as inhibitors | 420,000 compounds, 12% hits | AID 686979, 2013; note: nearly all actives have a fitted effect of over 55% in size
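Cell growth measured by CellTiter-Glo luminescence after a minimum 48 h, 37 C compound exposure with 20 nM CPT in Tdp1-knockout DT40 cells stably expressing hTDP1, seeded 400/well; qHTS titration format.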
An asterisk follows results filed as active; i = inactive; ? = inconclusive; / = no result shown; [ ] = remark or other dose. Calls come from the whole dose curve; as a rule, active = well fitted curve in the direction sought with a large enough effect; inconclusive = small, poorly fitted or top-dose-only effect, or another doubt; inactive = no such curve, though single readings can be large; an effect the other way counts as inactive or inconclusive. Unless noted, % is set by controls: 0 for no effect and ±100 for the full control effect; potency is the fitted concentration of half-maximal effect.

SMILES	HT1080NT lethal	KB-3-1 tox	KB-V1 MDR tox	HT1080 IDH1KD tx	DT40 TDP1 no CPT	TDP1 cell CPT
COc1ccc(CCNc2oc(-c3ccccc3OC)nc2C#N)cc1OC	1.8%	i	?	-0.7%	18.4µM*	?
COc1cccc(NC(=O)CSc2nc3ccc(NC(=O)c4ccco4)cc3s2)c1	/	?	?	/	18.4µM*	13µM*
Oc1cccc(/C=N/NC(=S)Nc2cccnc2)c1O	?	10.3µM*	i	?	4.61µM*	2.31µM*
CCc1ccc(/C=C2\SC(=S)N(CCCC(=O)N3CCN(C)CC3)C2=O)cc1	-18.6%	i	i	?	?	?
COc1ccc(-c2csc(NC(=O)Cc3ccccc3F)n2)cc1OC	-24.4%	?	?	-27.7%	25.9µM*	?
CN(Cc1ccccc1)C(=O)C1CCN(Cc2cc3ccccc3n2Cc2ccccc2)CC1	/	?	i	/	?	?
Cc1cc(C(=O)COC(=O)c2ccc(NC(=O)CC#N)cc2)c(C)n1C1CC1	2.6%	i	i	8.2%	20.6µM*	20.6µM*
COc1ccc(CCNC(=O)c2nnn(-c3cc(C)cc(C)c3)c2N)cc1OC	-3.2%	i	?	-3.8%	?	14.6µM*
Cc1ccn2c(C(=O)N/N=C\c3cccs3)c(C)nc2c1	-4.1%	i	i	1.4%	-19.9%	-11.1%
CC(=O)c1nc2ccccc2n1S(=O)(=O)c1ccc(Cl)cc1	6.9%	i	i	4.0%	14.2%	-10.9%
CCS(=O)(=O)N1CC(=O)N(c2ccccc2C)C(C)(C(=O)NC2CCCCC2)C1 (centres undefined)	/	i	i	/	-0.4%	-1.9%
CCCn1c(=N)c(S(=O)(=O)c2ccc(F)cc2)cc2c(=O)n3ccccc3nc21	0.9%	i	i	-2.7%	-27.5%	-12.9%
CCOCCn1ccc2c(OCC(=O)Nc3ccc(OC)c(OC)c3)cccc2c1=O	-20.7%	i	?	-1.8%	10.3µM*	14.6µM*
CCc1nc2ccc(C(=O)N3CCN(C(=O)c4ccco4)CC3)cn2c1N(C)C(=O)Nc1ccccc1OC	21.8%	i	i	-4.3%	-5.6%	-11.4%
Cc1nc(N2CCN(Cc3ccccc3)CC2)nc2c1C(=O)CCC2	-1.9%	?	18.4µM*	-1.8%	16.4µM*	23.1µM*
CCOC(=O)Cn1c(=O)n(C2CCCCC2)c2nc(-c3ccc(Cl)cc3)nc(C(N)=O)c21	/	?	i	/	/	/
COc1ccc(NC(=O)c2cc(-c3cc(C)c(C)cc3O)n[nH]2)c(OC)c1	-2.9%	i	i	-9.0%	?	-0.4%
Cc1ccc2[nH]c(CSc3nnc(NC(=O)c4ccccc4F)s3)cc(=O)c2c1	/	i	i	/	10.3µM*	10.3µM*
Cc1ccccc1-c1nnc(NC(=O)Nc2ccc3ccccc3c2)s1	/	?	i	/	/	/
COc1cccc(-c2cc(CNC(=O)[C@H]3O[C@@H](n4ccc(N)nc4=O)[C@H](O)[C@@H]3O)no2)c1	17.4%	i	i	26.6%	14.1%	9.4%
O=C(/C=C1\NC2(CCCC2)Cc2ccccc21)C(=O)N/N=C/c1ccccc1O	23.1µM*	?	?	?	2.06µM*	3.66µM*
CCN(C(=O)C1CCCN(c2ncnc3c2nc2n3CCCCC2)C1)c1cccc(C)c1 (centres undefined)	/	?	?	/	5.8µM*	11.6µM*
Cc1ccc(CNC(=O)CCc2c(C)nc3nc(C)nn3c2C)cc1	/	i	i	/	-9.3%	-10.8%
O=C(C[C@H]1C[C@H](C(=O)N2CCOCC2)[C@@]2(CCC3CCCC3)c3[nH]c4cc(-c5ccco5)ccc4c3CCN2C1=O)NCCN1CCOCC1	-19.0%	?	i	?	?	23.1µM*
CSc1ncccc1C(=O)Nc1ccc(S(=O)(=O)NC2=NCCCCC2)cc1	0.0%	i	i	3.5%	-0.7%	-1.2%
SMILES	HT1080NT lethal	KB-3-1 tox	KB-V1 MDR tox	HT1080 IDH1KD tx	DT40 TDP1 no CPT	TDP1 cell CPT
O=C1C=CC(=O)N1c1ccccn1	5.9%	i	i	21.9%	?	?
CC1(C)OB(c2cnc(C#N)nc2)OC1(C)C	-0.2%	/	/	-0.9%	-11.3%	3.3%
COc1ccc2c(ccc[n+]2CC(=O)c2ccccc2)c1	-10.8%	i	?	-3.0%	4.9%	?
Cn1nc(-c2ccc(OCC(=O)NCC3CCCO3)cc2)c2ccccc2c1=O (centres undefined)	-11.5%	i	?	-1.1%	11.6µM*	18.4µM*
O=C1c2cc(F)ccc2-n2c1nc1ccccc1c2=O	?	6.51µM*	5.17µM*	?	0.366µM*	0.206µM*
CC(C)(C)c1ccc(-c2nc3cc(NC(=O)c4cccc(Br)c4)ccc3o2)cc1	/	i	?	/	4.61µM*	?
Cc1cc(C(=O)Nc2ccccc2-c2nc(CNC(=O)c3cscn3)c(C)o2)c(C)o1	/	/	/	/	-18.9%	-0.2%[9.04 µM]
O=C(Nc1ccc2oc(-c3ccc(Cl)c(Cl)c3)nc2c1)c1ncn[nH]1	8.6%	i	i	-0.2%	5.17µM*	5.17µM*
COC(=O)c1ccc(N2CCN(S(=O)(=O)c3ccc(C)cc3)CC2)c([N+](=O)[O-])c1	-13.8%	i	i	-8.5%	20.6µM*	18.4µM*
COc1ccccc1CN1CCNC(=O)C1CC(=O)N(C)Cc1ccon1 (centres undefined)	-2.4%	i	i	-6.9%	-27.7%	2.5%
CS(=O)(=O)c1ccc(Cl)c(NC(=O)CCc2ccccc2)c1	8.5%	i	i	24.5%	-8.8%	9.0%
Cc1ccc(S(=O)(=O)Nc2ccccc2NS(=O)(=O)c2ccc(C)cc2)cc1	-29.9%	?	20.6µM*	-20.6%	-11.9%	-10.1%
CCOC(=O)Nc1ccc2nc(-c3cscn3)[nH]c2c1	?	2.59µM*	3.66µM*	25.9µM*	5.8µM*	6.51µM*
COc1ccc(CC(=O)OCC(=O)Nc2ccc3c(c2)OCO3)cc1	0.1%	i	i	0.8%	-16.6%	14.9%
